In this test the test system is PPARg:RXRa 90nM:30nM, anti-RXR (NR concentration 90 nM, RXRa partner concentration 30 nM). Nature of the test: PBM binding z-score (relative to random genomic background probes); higher = stronger binding; sequences stand for … in GC…GCGATTGACAGCGTAGAATGAAGG
Put shortly:
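Regression normalization was applied to scanned fluorescence from custom Agilent 4×180K protein-binding microarrays. Before scanning, arrays were incubated 1 h with ligand-free nuclear receptor dimers, and binding was detected with antibodies against each partner (one per run). Binding z-scores use the random background probes as reference.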
CCCCGGAGGACAGAAGGTCAGAGCTGTCCGCTTT gave a PBM binding z-score of 0.0217.

CCTACGGGGCCAAAGGTCATTGATTCCAATGCTC registered a PBM binding z-score of 11.1.

Regarding TAGCCTAGCTCATTCAGGGGCCAGTATAGAAAGC, the PBM binding z-score is -0.823.

As to TAGCCTAGGTCATTGGGCTAGTATAGTACGCATC, the PBM binding z-score is 1.97.

Consider ATATGTAGGTTAGGGTCATTCCGAAAGTAGGGAA, for which the PBM binding z-score came to 6.26.

In the case of GACACAGGGTCAGCTAGAGGCCAGAGTATGGAAA, the PBM binding z-score worked out at 1.71.

With CGAACTAGGCCACCAGGACAGTGAAGAGGTTGGA, the PBM binding z-score worked out at 1.23.

The sequence CCGTACGGGTCAAGGTTATAGCACGGGTGGTACG had a PBM binding z-score of 2.77.

CCTACAGGGCCAAAGGTCATTGATTCCAATGCTC gave a PBM binding z-score of 9.99.

Take CCTACTGGGCCATCAGGTGATTGATATCAACGTT: the PBM binding z-score stood at 1.27.

ATCGAATGGTCGAAGGTGAGTATACCCACCCGAA yielded a PBM binding z-score of 1.31.

For CCTAGTTGGTCAGGAGGTCACAAACCGGATATGA, the PBM binding z-score was determined as 2.73.

ATACGTAGGTTACATCCGGGTCATTCAGGCTATG returned a PBM binding z-score of 1.13.

As for CCTTACGGGTCACTGACAGGTCATAGCATTTGGA, the PBM binding z-score was determined as 4.03.

Sequence CCTAGTTGGTCAGGAGGCCACACACCGGATATGA gave a PBM binding z-score of 0.128.

CGAACTAGGTCACCTGGACAGTGAAGAGGTTGGA returned a PBM binding z-score of 5.86.

On to CGAACTAGGTCACCATGACAGTGAAGAGGTTGGA, for which the PBM binding z-score is 6.23.

In turn, CCTACTGGGCCAAAAATGTCATTGATGCCGATAA returned a PBM binding z-score of 0.391.

As to CGCACTAGGTCACCAGGACAGTGAAGAGGTTGGA, the PBM binding z-score was determined as 6.23.

The sequence CGAACTATGTCACCAGGACAGTGAAGAGGTTGGA yielded a PBM binding z-score of 0.775.

With ATACCAAGGTTATCGTGAGGTCGTTGATACTAAC, the PBM binding z-score came to 1.07.

Turning to CCTACTGGGCGACGAAAGGTCATTGATTCAGTGA, the PBM binding z-score stood at 2.73.

For the origin of these results see the supplement of paper PMC6555819.
